Results filed as inconclusive are left out. Activity calls are given as the source filed them. Unless noted, calls follow the shape of the dose curve; as a rule, active = well fitted curve in the direction sought with a large enough effect in the repeat runs; inconclusive = weak or mixed curves; inactive = no such curve, though single readings can be large; an effect the other way counts as inactive or inconclusive.
What was measured:
[1] = qHTS assay to identify small molecule HDAC inhibitors (AID 1259364); also: top concentration of the series differs between compounds; nearly all actives have a fitted effect of over 45% in size
Outline: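 Luminescence read after 30 min room-temperature HDAC-Glo incubation measures cellular class I/II HDAC activity. Compounds were applied for 2 hr at 37 C to HCT-116 wild-type cells seeded the day before.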

[2] = qHTS assay to identify small molecule HDAC inhibitors - cell viability counter screen (AID 1259365); also: series mostly up to about 92 µM; nearly all actives have a fitted effect of over 50% in size
Outline: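 Wild-type HCT-116 cells, 1,500/well, cultured overnight, then compound-treated 2 h at 37 C. Viability measured as ATP luminescence with CellTiter-Glo after 30 min at room temperature.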

[3] = qHTS assay to identify small molecule agonists of the sonic hedgehog signaling (Shh) pathway - cell viability counter screen (AID 1259366); also: nearly all actives have a fitted effect of over 50% in size
Outline: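 NIH/3T3-derived Gli1-Luc reporter cells, 2,000 per well, received compound after 4 h and were treated about 23 h at 37C. Viability measured in the same wells by CellTiter-Fluor fluorescence after 1 h.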

[4] = qHTS assay to identify small molecule antagonists of the sonic hedgehog signaling (Shh) pathway - cell viability counter screen (AID 1259367); also: nearly all actives have a fitted effect of over 55% in size
Outline: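 Cytotoxicity was assessed in parallel with Shh reporter activity by measuring live-cell protease fluorescence (CellTiter-Fluor) in NIH/3T3 cells stably carrying Gli1-Luc, treated with compound under conditioned medium stimulation for 23 hr plus 1 hr reagent incubation.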

[5] = qHTS assay to identify small molecule agonists of the sonic hedgehog signaling (Shh) pathway (AID 1259368; calls by dose curve;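 also: NIH/3T3-derived 3T3Gli1-Luc cells carrying a stable Gli1-driven firefly luciferase reporter; series mostly up to about 92 µM; nearly all actives have a fitted effect of over 15% in size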)
Outline: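 Luminescence was read after 30 min at room temperature with luciferase reagent. Before that, 3T3Gli1-Luc cells (NIH/3T3 clone, stable Gli1-Luc reporter; 2,000/well) were exposed to compounds for 24 hr at 37C, 5% CO2, compounds being added 4 hr post-plating.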

[6] = qHTS assay to identify small molecule antagonists of the sonic hedgehog signaling (Shh) pathway (AID 1259369; calls by dose curve; also: nearly all actives have a fitted effect of over 45% in size)
Outline: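 Antagonist mode: compound added to 3T3 Gli1-Luc cells followed by conditioned-medium stimulation, 24 h at 37 C, 5% CO2. Inhibition taken as loss of Gli1-driven luciferase luminescence.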

[7] = target: Estrogen receptor beta (Homo sapiens) (UniProt Q92731); test: qHTS assay to identify small molecule agonists of the estrogen receptor beta (ER-beta) signaling pathway (AID 1259377; active = well fitted activation curve with a large enough effect in the signal ratio in the repeat runs, not every such curve was filed as active; the % refers to the signal ratio)
Sequence of Estrogen receptor beta (Homo sapiens) (Q92731 whole entry, looked up): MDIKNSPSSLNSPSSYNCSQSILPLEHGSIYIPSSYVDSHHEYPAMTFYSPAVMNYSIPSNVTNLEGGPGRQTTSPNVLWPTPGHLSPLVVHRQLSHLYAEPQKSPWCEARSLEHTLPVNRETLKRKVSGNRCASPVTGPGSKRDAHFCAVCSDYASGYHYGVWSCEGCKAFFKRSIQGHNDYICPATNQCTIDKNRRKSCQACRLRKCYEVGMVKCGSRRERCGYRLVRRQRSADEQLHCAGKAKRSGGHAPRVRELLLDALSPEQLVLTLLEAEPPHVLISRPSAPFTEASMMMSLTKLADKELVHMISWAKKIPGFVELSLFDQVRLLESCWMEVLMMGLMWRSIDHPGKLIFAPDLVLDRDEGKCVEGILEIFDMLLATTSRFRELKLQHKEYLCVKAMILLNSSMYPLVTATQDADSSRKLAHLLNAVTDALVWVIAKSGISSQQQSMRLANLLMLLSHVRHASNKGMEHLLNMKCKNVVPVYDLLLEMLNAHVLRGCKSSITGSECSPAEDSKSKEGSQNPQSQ
Outline: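 ER-beta-UAS-bla HEK293T cells in medium with 2% charcoal-stripped FBS were exposed to compounds for 16 h at 37C. Beta-lactamase reporter activity was read as fluorescence after 2 h with LiveBLAzer B/G FRET substrate at room temperature.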

[8] = target: Estrogen receptor beta (Homo sapiens) (UniProt Q92731); test: qHTS assay to identify small molecule antagonists of the estrogen receptor beta (ER-beta) signaling pathway (AID 1259378; active = well fitted inhibition curve with a large enough effect in the signal ratio in the repeat runs, not every such curve was filed as active; the % refers to the signal ratio)
Outline: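 ER-beta-UAS-bla HEK293T (GripTite) cells in 2% charcoal-stripped FBS medium were preincubated 6 hr at 37C, dosed with compound, then stimulated with 1 nM E2 (final) for 16 hr; beta-lactamase reporter read by B/G FRET fluorescence after 2 hr substrate loading.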

[9] = qHTS assay to identify small molecule agonists of the androgen receptor (AR) signaling pathway in the presence of an antagonist - cell viability counter screen (AID 1259379);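 also: MDA-kb2 human breast cancer cells carrying an MMTV luciferase reporter; series mostly up to about 92 µM; nearly all actives have a fitted effect of over 25% in size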
Outline: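 Cytotoxicity counter-screen run in the same wells as the nilutamide-challenged (3.0 µM final) AR agonist assay in MDA-kb2 cells. Compounds tested at 15 concentrations for 16 h, 37 °C without CO2; CellTiter-Fluor fluorescence read.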

[10] = qHTS assay to identify small molecule agonists of the estrogen receptor beta (ER-beta) signaling pathway - cell viability counter screen (AID 1259380); also: nearly all actives have a fitted effect of over 30% in size
Outline: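 Cell viability counter screen: CellTiter-Glo luminescence (30 min, room temperature) measured in the same wells as the beta-lactamase readout, after 16 hr compound exposure at 37C of ER-beta-bla HEK293T cells in 2% charcoal-stripped FBS medium.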

[11] = qHTS assay to identify small molecule antagonists of the estrogen receptor beta (ER-beta) signaling pathway - cell viability counter screen (AID 1259382); also: series mostly up to about 92 µM; nearly all actives have a fitted effect of over 55% in size
Outline: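 Cytotoxicity was measured in the same wells by CellTiter-Glo luminescence after 30 min at room temperature. Cells were ER-beta-bla HEK293T in charcoal-stripped serum, given compound together with 1 nM E2 and incubated 16 h at 37C.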

[12] = target: Estrogen receptor (Homo sapiens) (UniProt P03372); test: qHTS assay to identify small molecule agonists of the estrogen receptor alpha (ER-alpha) signaling pathway in the presence of an antagonist (AID 1259383; calls by dose curve; also: top concentration of the series differs between compounds; nearly all actives have a fitted effect of over 15% in size)
Sequence of Estrogen receptor (Homo sapiens) (P03372 whole entry, looked up): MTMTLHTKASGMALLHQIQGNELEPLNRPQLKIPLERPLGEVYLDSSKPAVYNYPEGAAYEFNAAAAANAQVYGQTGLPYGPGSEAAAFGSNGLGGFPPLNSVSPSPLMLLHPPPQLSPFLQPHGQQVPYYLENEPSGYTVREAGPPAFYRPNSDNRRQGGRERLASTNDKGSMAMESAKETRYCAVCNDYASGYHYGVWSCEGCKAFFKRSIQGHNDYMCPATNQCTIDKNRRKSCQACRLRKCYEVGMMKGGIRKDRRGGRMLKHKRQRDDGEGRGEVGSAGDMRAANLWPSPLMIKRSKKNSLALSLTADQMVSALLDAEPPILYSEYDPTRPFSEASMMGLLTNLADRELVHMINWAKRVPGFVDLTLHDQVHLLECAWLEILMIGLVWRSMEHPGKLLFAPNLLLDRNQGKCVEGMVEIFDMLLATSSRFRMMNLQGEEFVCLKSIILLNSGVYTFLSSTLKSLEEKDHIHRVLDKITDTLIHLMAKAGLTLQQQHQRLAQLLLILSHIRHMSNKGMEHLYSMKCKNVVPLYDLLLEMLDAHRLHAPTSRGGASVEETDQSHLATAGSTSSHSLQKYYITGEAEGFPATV
Outline: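 Agonist-mode confirmation run in the presence of 10.0nM (final) ICI-182,780 antagonist. The reporter was ERE-driven luciferase in VM7Luc4E2 cells, grown in charcoal-stripped serum. Cells were exposed to 15-concentration compound series for 22hr, then ONE-Glo luminescence was read.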

[13] = qHTS assay to identify small molecule agonists or antagonists of the thyroid stimulating hormone receptor (TSHR) signaling pathway - wild type cell line counter screen (AID 1259384; calls by dose curve)
Outline: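 Wild-type HEK293 cells were plated 18 h at 37 C/5% CO2, pin-dosed with compound plus Ro20-1724 medium, held 30 min at room temperature, then given cAMP-d2 and anti-cAMP-cryptate; fluorescence was read after 1 h. Fifteen concentrations, triplicate.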

[14] = target: Thyrotropin receptor (Homo sapiens) (UniProt P16473); test: qHTS assay to identify small molecule antagonists of the thyroid stimulating hormone receptor (TSHR) signaling pathway (AID 1259385; calls by dose curve; also: nearly all actives have a fitted effect of over 20% in size)
Sequence of Thyrotropin receptor (Homo sapiens) (P16473 whole entry, looked up): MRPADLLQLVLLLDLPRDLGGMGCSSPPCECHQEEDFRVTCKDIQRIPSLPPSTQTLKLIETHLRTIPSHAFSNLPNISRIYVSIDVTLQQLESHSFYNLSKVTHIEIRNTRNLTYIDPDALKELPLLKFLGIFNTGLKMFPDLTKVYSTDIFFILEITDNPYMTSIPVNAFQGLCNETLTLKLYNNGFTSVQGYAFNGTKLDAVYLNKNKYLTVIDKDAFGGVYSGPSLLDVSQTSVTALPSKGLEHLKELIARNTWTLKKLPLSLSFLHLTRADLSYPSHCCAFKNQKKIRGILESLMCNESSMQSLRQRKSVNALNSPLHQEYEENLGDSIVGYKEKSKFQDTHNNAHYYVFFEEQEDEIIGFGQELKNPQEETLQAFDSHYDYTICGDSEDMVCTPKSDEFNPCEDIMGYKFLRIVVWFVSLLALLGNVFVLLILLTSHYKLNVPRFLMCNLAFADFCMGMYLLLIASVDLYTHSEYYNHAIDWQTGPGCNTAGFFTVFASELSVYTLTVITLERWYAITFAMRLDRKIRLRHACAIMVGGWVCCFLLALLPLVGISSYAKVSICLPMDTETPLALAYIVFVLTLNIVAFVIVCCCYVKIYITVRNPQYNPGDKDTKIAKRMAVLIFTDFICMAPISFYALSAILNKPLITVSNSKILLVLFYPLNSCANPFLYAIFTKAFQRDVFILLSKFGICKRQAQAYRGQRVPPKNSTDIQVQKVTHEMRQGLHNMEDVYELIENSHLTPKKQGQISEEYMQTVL
Outline: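 TSHR-HEK293 cells were plated and held 18 h at 37C/5% CO2, then given compound plus Ro20-1724 and stimulated with TSH at 1.5 ng/mL final. After 30 min at room temperature, cAMP was detected with cAMP-d2/anti-cAMP-cryptate (1 h) by fluorescence.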

[15] = qHTS assay to identify small molecule agonists of the estrogen receptor alpha (ER-alpha) signaling pathway in the presence of an antagonist - cell viability counter screen (AID 1259386); also: series mostly up to about 92 µM; nearly all actives have a fitted effect of over 30% in size
Outline: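 Compounds tested at 15 concentrations for 22 h at 37C alongside 10.0nM (final) ICI-182,780 antagonist, in VM7Luc4E2 cells grown in phenol red-free, charcoal-stripped medium. Viability read by CellTiter-Fluor fluorescence after 1 h reagent incubation.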

[16] = target: Progesterone receptor (Homo sapiens) (UniProt P06401); test: qHTS assay to identify small molecule agonists of the progesterone receptor (PR) signaling pathway (AID 1346784; calls by dose curve; also: nearly all actives have a fitted effect of over 30% in size)
Sequence of Progesterone receptor (Homo sapiens) (P06401 whole entry, looked up): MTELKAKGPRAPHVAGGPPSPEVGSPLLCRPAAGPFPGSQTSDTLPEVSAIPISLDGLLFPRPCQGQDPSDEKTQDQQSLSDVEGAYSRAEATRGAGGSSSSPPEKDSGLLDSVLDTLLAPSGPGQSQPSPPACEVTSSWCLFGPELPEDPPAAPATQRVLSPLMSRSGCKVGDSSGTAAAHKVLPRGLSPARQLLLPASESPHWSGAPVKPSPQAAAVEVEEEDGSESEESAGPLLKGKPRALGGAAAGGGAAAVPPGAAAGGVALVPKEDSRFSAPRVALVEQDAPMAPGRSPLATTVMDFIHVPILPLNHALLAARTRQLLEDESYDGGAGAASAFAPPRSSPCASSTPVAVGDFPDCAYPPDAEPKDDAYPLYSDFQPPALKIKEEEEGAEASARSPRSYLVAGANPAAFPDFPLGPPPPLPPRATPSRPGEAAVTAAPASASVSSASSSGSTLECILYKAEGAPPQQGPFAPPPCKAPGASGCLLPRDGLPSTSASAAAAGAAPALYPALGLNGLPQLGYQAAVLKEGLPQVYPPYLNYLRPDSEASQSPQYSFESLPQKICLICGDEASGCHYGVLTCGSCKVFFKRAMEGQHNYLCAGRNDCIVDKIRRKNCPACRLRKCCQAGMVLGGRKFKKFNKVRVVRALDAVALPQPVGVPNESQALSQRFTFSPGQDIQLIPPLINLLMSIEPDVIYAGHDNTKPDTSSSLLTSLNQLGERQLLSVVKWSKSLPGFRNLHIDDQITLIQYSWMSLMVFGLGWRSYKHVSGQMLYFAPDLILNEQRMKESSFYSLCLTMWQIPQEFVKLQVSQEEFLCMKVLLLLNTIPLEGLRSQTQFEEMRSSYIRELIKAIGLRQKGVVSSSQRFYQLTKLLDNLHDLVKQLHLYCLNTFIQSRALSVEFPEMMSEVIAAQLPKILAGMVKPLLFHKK
Outline: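 PR-UAS-bla HEK 293T cells (beta-lactamase reporter under UAS) in 2% charcoal-stripped FBS, dosed with 23 nL compound after 6 hr, incubated 16hr at 37C. LiveBLAzer B/G FRET substrate added, fluorescence read after 2 hours.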

[17] = target: Progesterone receptor (Homo sapiens) (UniProt P06401); test: qHTS assay to identify small molecule antagonists of the progesterone receptor (PR) signaling pathway (AID 1346795; active = well fitted inhibition curve with a large enough effect in the signal ratio in the repeat runs, not every such curve was filed as active; the % refers to the signal ratio)
Outline: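 PR-UAS-bla HEK293T cells with beta-lactamase reporter under UAS control, in 2% charcoal-stripped FBS, treated with compounds plus 1 nM promegestone (R5020, final) for 16 hr at 37C. Read-out: FRET beta-lactamase substrate fluorescence after 2 hr at room temperature.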

[18] = qHTS assay to identify small molecule antagonists of the progesterone receptor (PR) signaling pathway - cell viability counter screen (AID 1346798); also: series mostly up to about 92 µM; nearly all actives have a fitted effect of over 50% in size
Outline: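 PR-UAS-bla HEK293T cells, 3,000/well in 2% charcoal-stripped FBS medium, dosed with compounds plus R5020 agonist and incubated 16 h at 37C. Viability then measured in the same wells by CellTiter-Glo luminescence after 30 min at RT.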

[19] = qHTS assay to identify small molecule agonists of the progesterone receptor (PR) signaling pathway - cell viability counter screen (AID 1346799; calls by dose curve; also: nearly all actives have a fitted effect of over 45% in size)
Outline: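 Counter screen in the PR-UAS-bla HEK293T wells (2% charcoal-stripped FBS, 16 h compound exposure at 37 C) after the bla read. CellTiter-Glo added, 30 min at room temperature, luminescence read as cell viability.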

[20] = qHTS assay to identify small molecule antagonists of the TGF-beta/Smad signaling pathway - cell viability counter screen (AID 1346824); also: nearly all actives have a fitted effect of over 50% in size
Outline: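 SBE-bla HEK 293T cells were plated overnight at 37 C, then given compounds in DMSO plus TGF-beta1 (added as 0.25 ng/mL solution) for 5 hr. After the bla read, CellTiter-Glo was added to the same wells and luminescence read after 30 min at room temperature.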

Measured: Potency

CC(C)CCCCCCOC(=O)C1CCCCC1C(=O)OCCCCCCC(C)C (stereo not given)
inactive: all assays above

CCN(CCC#N)c1ccccc1
not listed: [17] | [18]
inactive: all other assays above

O=CN1CCOCC1
not listed: [13]
inactive: all other assays above

Cc1ccccc1C(=O)N1CC/C(=N\OS(=O)(=O)O)c2ccc(Cl)cc21
not listed: [13]
inactive: all other assays above

CCCCCCCCCCCCCCCCCCN(C)C
not listed: [16]
inactive: all other assays above

CCCCCC1Nc2cc(C(F)(F)F)c(S(N)(=O)=O)cc2S(=O)(=O)N1 (stereo not given)
not listed: [19]
inactive: all other assays above

CCCCCCCCCCCCC1CO1 (stereo not given)
not listed: [13] | [14] | [16] | [18] | [19] | [20]
inactive: all other assays above

C[C@H](CCC(=O)NCC(=O)O)[C@H]1CC[C@H]2[C@@H]3[C@H](O)C[C@@H]4C[C@H](O)CC[C@]4(C)[C@H]3C[C@H](O)[C@]12C
not listed: [12]
inactive: all other assays above

CC(CC(=O)O)CC(C)(C)C (stereo not given)
not listed: [13] | [14] | [18] | [20]
inactive: all other assays above

COC(=O)CCC(=O)O
not listed: [9]
inactive: all other assays above

Cc1ccc(S(=O)(=O)NC(=O)NC2CCCCCCC2)cc1
not listed: [9] | [12] | [13]
inactive: all other assays above

C=COCCOCCOC=C
not listed: [12] | [13] | [14] | [16] | [18] | [20]
inactive: all other assays above

CC(C)COC(=O)/C=C/c1ccccc1
not listed: [9] | [11]
inactive: all other assays above

O=C1c2ccccc2-c2ccccc21
not listed: [12] | [20]
inactive: all other assays above

NS(=O)(=O)c1cc2c(cc1Cl)NC(CC1CCCC1)NS2(=O)=O (stereo not given)
not listed: [12]
inactive: all other assays above

Nc1cc(S(=O)(=O)O)ccc1S(=O)(=O)O
not listed: [11] | [12] | [16]
inactive: all other assays above

Source: PubChem BioAssay (Tox21)
